# Data taken from the supplement of paper PMC3334620.
# Over roughly 33,000 sequences, “E-score (-0.5 to 0.5)” has its median near -0.035; the highest 2% begin near 0.35. Only a selection was taken, and the highest values are over-represented in it overall.
# Target: T1, Pdr3 (UniProt P33200)
# T1 sequence: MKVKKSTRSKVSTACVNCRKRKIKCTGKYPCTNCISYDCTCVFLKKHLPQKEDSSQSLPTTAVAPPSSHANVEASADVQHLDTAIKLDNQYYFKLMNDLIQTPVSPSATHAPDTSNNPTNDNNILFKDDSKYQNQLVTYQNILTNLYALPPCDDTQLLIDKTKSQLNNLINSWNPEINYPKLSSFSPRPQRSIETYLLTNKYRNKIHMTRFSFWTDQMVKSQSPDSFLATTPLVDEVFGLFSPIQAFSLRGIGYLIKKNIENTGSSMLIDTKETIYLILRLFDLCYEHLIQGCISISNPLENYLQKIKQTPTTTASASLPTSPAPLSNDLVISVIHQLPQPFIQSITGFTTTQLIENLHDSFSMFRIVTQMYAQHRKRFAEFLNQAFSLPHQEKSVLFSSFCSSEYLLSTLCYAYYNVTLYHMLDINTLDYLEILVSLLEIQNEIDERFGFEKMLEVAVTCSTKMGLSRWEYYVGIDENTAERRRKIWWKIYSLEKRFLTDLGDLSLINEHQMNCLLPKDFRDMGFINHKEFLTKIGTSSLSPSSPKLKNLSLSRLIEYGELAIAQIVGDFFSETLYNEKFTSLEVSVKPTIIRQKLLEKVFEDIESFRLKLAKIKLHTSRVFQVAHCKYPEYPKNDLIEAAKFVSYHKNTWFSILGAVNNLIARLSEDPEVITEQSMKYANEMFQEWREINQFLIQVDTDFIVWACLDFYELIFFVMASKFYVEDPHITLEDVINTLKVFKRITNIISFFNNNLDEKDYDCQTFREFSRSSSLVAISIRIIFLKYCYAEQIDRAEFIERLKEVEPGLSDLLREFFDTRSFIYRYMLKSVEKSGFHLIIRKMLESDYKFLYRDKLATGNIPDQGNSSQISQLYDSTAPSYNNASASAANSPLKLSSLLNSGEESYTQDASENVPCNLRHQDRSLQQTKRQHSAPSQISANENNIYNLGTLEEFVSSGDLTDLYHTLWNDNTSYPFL
# Assay: PBM E-score (8-mer binding enrichment) (E-score (-0.5 to 0.5)); higher = stronger / more preferred TF binding
# Settings: protein concentration: 200 nM; construct: GST-full length
# Experimental: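 Universal 'all 10-mer' protein binding microarrays (Agilent AMADID 015681) probed with GST-tagged S. cerevisiae TFs (full-length or DBD) made by in vitro transcription/translation (PURExpress), about 100-200 nM. Bound TF was detected with fluorescent anti-GST. Each ungapped 8-mer (which stands for itself and its reverse complement) is scored by the PBM enrichment score (E-score), a modified Wilcoxon-Mann-Whitney statistic from -0.5 to +0.5, computed with the Universal PBM Analysis Suite. Scale: above 0.35 generally sequence-specific binding.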
row,Sequence,PBM E-score
1,ATCCGCGC,0.309
2,AGGCCATA,-0.0791
3,ACGGACGG,0.245
4,CCGGGAAG,0.359
5,TCCCCGGA,0.411
6,ATCCAATG,-0.208
7,CGGACGGC,0.244
8,ATCCCCGG,0.386
9,ACCACGGA,0.377
10,AACCTAGA,0.11
11,GCCCAGGC,-0.138
12,ACAGTGGT,-0.156
13,CCGGAAGG,0.421
14,ATAGACCC,0.154
15,CACGGAAG,0.386
16,CGCGGTGC,0.172
17,TAGGAAGA,-0.204
18,ACTTCCCG,0.291
19,ACGGACCA,0.359
20,CAACCCGG,0.293
21,CGGAACCC,0.477
22,GCGCCCCC,-0.146
23,ACGGTGAA,-0.0181
24,AGCGGATG,0.191
25,AGACTCGG,-0.099

row,Sequence,PBM E-score
1,CCACGGGG,0.335
2,AATTTAAT,0.128
3,CCGACGGC,0.237
4,AACGGAGT,0.373
5,GCAAGATA,-0.00203
6,AGGGAAGA,-0.238
7,GATTCGGA,0.29
8,AGCAATGA,-0.0334
9,CGTAGAGA,-0.182
10,ACGGACAC,0.321
11,CGCCACAA,-0.0528
12,ATATCCCC,0.0317
13,TACCGGGA,0.347
14,AGATCCGG,0.362
15,ATCTCGGA,0.376
16,CGGACGAA,0.372
17,CCGGTCGA,0.167
18,ACGTCAGG,-0.326
19,ATTCCGCC,0.417
20,ACCTCCGT,0.204
21,GCTTCCGA,0.405
22,CTTCAAAG,-0.275
23,CAGTCGGC,0.0494
24,AAGCCCGC,0.213
25,CTGGATCC,0.285

row,Sequence,PBM E-score
1,CTACTGTA,-0.136
2,ACCCGTTG,0.0389
3,CGGATCCC,0.374
4,AGCCCGCG,0.381
5,ACACAGTC,-0.0508
6,AGGCAGGA,-0.149
7,ACCCCGGC,0.153
8,TCCGATAA,0.289
9,CTTCCCGA,0.291
10,GCGAGAAA,-0.0403
11,CGGAAATC,0.407
12,CCCCGGAG,0.355
13,AACTGTAC,-0.229
14,AATCCCTG,-0.0189
15,CGGGAACC,0.312
16,AGCTTCCA,0.0336
17,CCGGCGGC,0.325
18,CTAAGATC,-0.0406
19,AATGCCGT,0.36
20,ACGGGGCG,0.183
21,TCACGAAA,0.0507
22,GACCCCGA,0.109
23,GGCCTTCA,0.0249
24,CGAACCGA,0.15
25,AGAGGACA,-0.0484

row,Sequence,PBM E-score
1,CAGGAAAC,-0.0475
2,CGTCCGAA,0.208
3,AAGAGCAG,-0.0681
4,ACTACGCA,-0.236
5,CCCCACGA,-0.0538
6,AGCGGTAA,0.045
7,CGGCGTAA,-0.0269
8,CGGTGCCA,-0.115
9,CGGATAAC,0.333
10,GCGTAGTA,-0.095
11,CATAACGC,-0.102
12,TCCACGCA,-0.174
13,CTGAATTC,-0.136
14,ACGGACCG,0.309
15,CATGGGAG,-0.124
16,GCCTGGCC,0.00694
17,ATCCCAAA,0.0137
18,ACCCGGGC,0.424
19,AGCTCCGA,0.239
20,CGGGCGGC,0.291
21,TGCATAAA,-0.00866
22,GACGCCTA,-0.228
23,CCCGGTGC,0.215
24,AGTTCCCA,0.16
25,AATCTTGT,0.126

row,Sequence,PBM E-score
1,ATCGTTTG,0.0176
2,AGCCGGGA,0.3
3,CCCACCGG,0.248
4,CTCCGGCC,0.0522
5,TCTCCGAA,0.257
6,AATCCGAA,0.0894
7,CGGGGGAA,0.276
8,AAGATAGA,-0.184
9,ACCGCGGA,0.488
10,GGGAAGGA,-0.00585
11,CCAGCAAC,-0.00856
12,ATGTTATC,0.0774
13,ACTGACCG,-0.00211
14,AAGGCATC,-0.216
15,GTTCCGAA,0.471
16,ATGTCCGA,0.207
17,ATGCGGTC,0.21
18,ACAGGGTA,-0.12
19,CTACCGGA,0.335
20,ACAACGGT,-0.0457
21,ATGAAGCA,-0.152
22,CGAAATAG,0.0496
23,CTCCGTTA,0.216
24,AGATCCCC,0.015
25,CAACTAGA,-0.0997

row,Sequence,PBM E-score
1,CGGGAACA,0.358
2,CCGGAACC,0.476
3,GTAACGCA,0.0163
4,ACATTCCC,0.154
5,AGCCGCGG,0.485
6,GGGAATAC,0.162
7,AATACCCC,0.188
8,CCGGATAC,0.351
9,AAACTGGC,-0.0559
10,ACCTCTTC,-0.0577
11,AGTCGGAA,0.414
12,TAGTCCCA,-0.187
13,AGAGTAGC,-0.228
14,AGATTCAT,-0.0927
15,AGAACGGA,0.316
16,TAGGGGAA,-0.157
17,CGACCATA,0.0144
18,CTCTCTGC,-0.0361
19,CAATCCGG,0.394
20,AGGCATTA,-0.12
21,AATCCGTG,0.237
22,CAGGAGAG,-0.174
23,ACCGGGCC,0.25
24,CGCGGGCC,0.379
25,ACGGAGAG,0.319

row,Sequence,PBM E-score
1,CGCCTCCG,0.295
2,GCCGCATA,0.237
3,CCGTCGGC,0.285
4,ATATACCC,0.102
5,CCCGCCAC,0.254
6,AAGTTCCG,0.445
7,ATTCCGTG,0.467
8,CATGAAGC,0.058
9,CCGAAGAG,0.129
10,ACTGGCGG,0.153
11,GTTCCGGA,0.475
12,GATACGGA,0.357
13,CATCCCGC,0.315
14,ACGCCGAT,-0.0606
15,GTCAAGGA,-0.0724
16,CGTGCCTC,-0.0179
17,AACGTCAA,-0.146
18,AAGTTCAG,-0.098
19,CGAACGAA,0.0784
20,AGCAAGTA,-0.149
21,CTGGAAGC,-0.322
22,CGGAATAA,0.422
